# Where “and” joins values, the source holds several entries; their conditions need not be identical. Identical values can stand only once. In all, about 290,000 compounds went through this assay and about 3,000 (1%) were called active. No stated cut-off is given here; in the data, active means inhibition mostly above about 36% (no sharp cut-off); inactive means mostly below about 34%. Shown is part of a subset that was picked to be rich in actives.
# Assay: NOD1 signaling inhibitors, primary screen, cell-based, luminescence, uHTS (AID 1578);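 further: HEK-293T reporter cells stimulated with the NOD1 agonist gamma-tri-DAP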
# Conditions: NOD1-driven NF-kB luciferase reporter cells, at 4 µM, stronger effect = higher value
row,SMILES,inhibition
1,OCCCCCNc1ncnc2ccccc12,45.8% (active)
2,COc1ccc(-c2cn[nH]c2-c2ccc(OCc3ccccc3)cc2O)cc1OC,28.5% (inactive)
3,O=C(Nc1nc2ccc(S(=O)(=O)N3CCCC3)cc2s1)c1ccccn1,-16.1% (inactive)
4,Cc1cc(C)c(NC(=S)N(CCCN2CCN(C)CC2)Cc2cccs2)c(C)c1,-25.1% (inactive)
5,CC(C)(C)NC(=O)CSc1nc2[nH]ncc2c(=O)[nH]1,-22.7% (inactive)
6,CCOC(=O)C1CCCN(C(=O)CCCn2nnnc2CN2CCOCC2)C1 (configuration not stated),45% (active)
7,CCC(C)(C)NC(=O)CN(C(=O)CNS(=O)(=O)c1ccc(F)cc1)c1ccc2c(c1)OCCO2,-13% (inactive)
8,Cc1cc(-c2ccc(C(C)C)c(S(=O)(=O)N3CCN(c4ccccc4)CC3)c2)on1,0% (inactive)
9,CCCn1c(SCC(=O)c2ccc3c(c2)OCCO3)nc2c1c(=O)n(C)c(=O)n2C,-19.8% (inactive)
10,N#Cc1c(N)nc(SCc2ccncc2)c(C#N)c1-c1cccs1,61.6% (inactive)
11,O=C(/C=C\Nc1ccc2c(c1)OCO2)c1cccs1,-64.5% (inactive)
12,CNC(=O)NC(=O)COC(=O)CCCOc1ccc(OC)cc1,4.1% (inactive)
13,COCCn1c(SCC(=O)NCc2ccccc2)nc2ccccc21,6.7% (inactive)
14,Cc1cc(C)c(C#N)c(SCC(=O)N2CCCCC2)n1,-5.5% (inactive)
15,Cc1ccc(CS(=O)(=O)CCC(=O)NCCC(C)C)cc1,-16.6% (inactive)
16,COC(=O)C1=C(C)Nc2c(c(=O)n(C)c(=O)n2C)C1c1ccncc1 (configuration not stated),68.6% (active)
17,COc1ccccc1NC(=S)NCCc1c[nH]c2ccccc12,86% (active)
18,CCN1CCN(Cc2ccc(NC(=O)c3ccc(C)c(NC(=O)N4CCNC4=O)c3)cc2C(F)(F)F)CC1,-7.6% (inactive) and 18% (inactive)
19,O=C(NNS(=O)(=O)c1ccccc1)c1ccc(F)cc1,-11.4% (inactive)
20,CCOc1cccc(NC(=O)C2CC(=O)N(C)C(=Nc3cccc(F)c3)S2)c1 (configuration not stated),73.6% (active)
21,Fc1ccccc1NC(=S)NNc1ncc(C(F)(F)F)cc1Cl,12.4% (inactive)
22,CCn1c2c(c3cc(Br)ccc31)CCC/C2=N\O,15.3% (inactive)
23,CC1=NN2C(=N)/C(=C\c3ccc(SCc4ccccc4)o3)C(=O)N=C2S1,9.5% (inactive)
24,O=C(/C=C/c1ccccc1)Nc1cc(NC(=O)/C=C/c2ccccc2)cc(C(=O)O)c1,-29.4% (inactive)
25,CCn1c(=O)c([N+](=O)[O-])c(Cl)c2ccccc21,61.2% (active)

row,SMILES,inhibition
1,O=C(CSc1nnc(Cc2ccccc2)o1)NC1CCCCC1,-2.8% (inactive)
2,COc1cc(C(=O)NCCCc2nc3ccccc3n2Cc2cc(C)ccc2C)cc(OC)c1OC,68.1% (active)
3,COc1ccc(CNc2ncnc3sccc23)cc1,41.7% (inactive)
4,Cc1cc(C)cc(OCC(=O)Nc2ccc(CN3CCCCC3)cc2)c1,-37.6% (inactive)
5,CCCCC(=O)OCC(=O)c1ccc(OCC)cc1,31.2% (active)
6,Cc1ccc(S(=O)(=O)n2cc(-c3ccccc3)c(N)n2)cc1,-4.9% (inactive)
7,C=C(C(=O)c1ccccc1)C(C)C(=C)C(=O)c1ccccc1,99% (active)
8,CN(CCCN1CCOCC1)C(=O)c1cc(COc2cccc(C(F)(F)F)c2)on1,-8.6% (inactive)
9,CCCCNc1nc2ccccc2n1CC(=O)Nc1ccc2c(c1)OCCO2,-11.5% (inactive)
10,OC(CNCC1COc2ccccc2O1)COc1ccc(Cl)cc1 (configuration not stated),-12.2% (inactive)
11,Cc1ccc2occ(/C=N/NC(=O)c3ccccc3Br)c(=O)c2c1,29.9% (inactive)
12,Cc1nc(C)n(CCNC(=O)c2ccco2)n1,-15.3% (inactive)
13,COc1ccc(Nc2nc(C)nc3c2nnn3Cc2ccccc2)cc1OC,0% (inactive)
14,CNC(=S)Nc1cccc(S(=O)(=O)NC2=NCCC2)c1,-13.1% (inactive)
15,C(=C1/CCCC2=C1Nc1ncnn1C2c1ccccc1)/c1ccccc1 (configuration not stated),3.1% (inactive)
16,Nc1cccc(Nc2ncnc3ccccc23)c1,3% (inactive)
17,CC(C(=O)NCc1ccccc1)N1C(=O)C2CC=C(Cl)CC2C1=O (configuration not stated),13.9% (inactive)
18,O=C(C#Cc1ccccc1)c1ccc([N+](=O)[O-])cc1,38.4% (inactive)
19,CCOC(=O)c1c(O)c(O)c(C(=O)OCC)n1-c1ccccc1,-8.7% (inactive)
20,O=C(CP(=O)(c1ccccc1)c1ccccc1)Nc1cccc(CP(=O)(c2ccccc2)c2ccccc2)c1,7.2% (inactive)
21,Cc1c(NC(=O)C(C#N)=C2CCCCC2)c(=O)n(-c2ccccc2)n1C,-3.8% (inactive)
22,COc1ccc(NC(=O)Nc2cccc3ccccc23)c(OC)c1,19.9% (inactive)
23,CCCCC(CC)C(=O)Nc1cc(=O)[nH]c2nc3ccccc3n12 (configuration not stated),-1.4% (inactive)
24,COc1ccc(NC(=O)CN2CCN(c3c(C)cccc3C)CC2)cc1,-8.8% (inactive)
25,COc1ccc(-n2c(C)cc(/C=C3/SC(=O)N(CC(=O)N4CCOCC4)C3=O)c2C)cc1,-15% (inactive)

row,SMILES,inhibition
1,COc1ccc(CN2CCNC(=O)C2CC(=O)NCCc2cnccn2)cc1C (configuration not stated),-22.4% (inactive)
2,O=C(O)c1ccccc1C(=O)Nc1ccc(Br)c(C(F)(F)F)c1,-11.4% (inactive)
3,CCCN(CCC)C(=O)c1c(NC(=O)CC)sc2c1CCCCC2,50.3% (active)
4,CCCCNC(=O)NCc1cnn(C)c1C,-24.6% (inactive)
5,CCCc1nnc(NC(=O)CCC(=O)NC2CCCc3ccccc32)s1 (configuration not stated),89.6% (active)
6,O=C(NC1CCSC1=O)c1ccccc1 (configuration not stated),18.9% (inactive)
7,Cc1ccc(CNC(=O)CCS(=O)(=O)c2cc3c(cc2Cl)NC(=O)CO3)cc1,-6.8% (inactive)
8,O=C(O)Cc1ccc(O)c(O)c1,-0.7% (inactive)
9,CNc1ccc(/C=C(\C#N)c2ccccn2)cc1[N+](=O)[O-],-34.3% (inactive)
10,O=C(/C(=N\Nc1ccccc1)Sc1nnnn1-c1ccccc1)c1ccccc1,93.1% (active)
11,CN(C(=O)CN1CCN(c2ccccc2F)CC1)C1CCCc2ccccc21 (configuration not stated),-20.5% (inactive)
12,Cc1ccc(/C=C2\SC(=S)N(CCC(=O)NNC(=O)c3ccccc3O)C2=O)cc1,-24.7% (inactive)
13,Cc1ccc2c3c(cccc13)-c1ccccc1C2=O,-32.2% (inactive)
14,COc1ccc(CCNC(=O)C2CCN(S(=O)(=O)c3ccc4c(c3)oc(=O)n4C)CC2)cc1OC,-10.7% (inactive)
15,CCCOc1ccc(OCCCCNC(C)CC)cc1 (configuration not stated),0.5% (inactive)
16,CCCCCCc1cc2cc(S(=O)(=O)c3ccc(C)cc3)c(=O)oc2cc1O,-36.3% (inactive)
17,O=S1(=O)CCC(S(=O)(=O)N2CCCCCC2)C1 (configuration not stated),98.1% (active)
18,CC(C)(C)C(=O)NC(CC(=O)O)c1ccccc1 (configuration not stated),-18.6% (inactive)
19,O=C(N/N=C\c1cccc([N+](=O)[O-])c1O)C1COc2ccccc2O1 (configuration not stated),-14.4% (inactive)
20,Cc1cc(C(F)(F)F)nn1CC(=O)NCc1ccco1,-18% (inactive)
21,CCS(=O)CCSc1nc2ccccc2s1 (configuration not stated),-10.5% (inactive)
22,COc1ccc(-c2nc(CN3CCC(C(=O)N4CCOCC4)CC3)c(C)o2)cc1OC,-6.6% (inactive)
23,CC(C)(C)C(=O)NC(=S)Nc1sc2c(c1C#N)CCCCC2,-10.7% (inactive)
24,COc1ccc(COc2cc(-c3cccc(OC)c3)nc3ccc(NC(=O)c4cccnc4)cc23)cc1,78.1% (active)
25,O=c1c2ccccc2ncn1-c1ccc2c(c1)OCCO2,26.3% (inactive)

row,SMILES,inhibition
1,COC(=O)c1ccc(Sc2nnnn2-c2ccccc2)c([N+](=O)[O-])c1,48.6% (inactive)
2,CS(=O)(=O)N(CC(=O)NCCSCc1c(F)cccc1Cl)c1cccc([N+](=O)[O-])c1,-2.1% (inactive)
3,O=C(CSc1nnc(CNC(=O)c2ccccc2)o1)NCCc1ccccc1,72% (active)
4,CC(=O)Nc1ccc(Nc2nc(-c3sc(NC(C)=O)nc3C)cs2)cc1,32.9% (inactive)
5,Fc1ccccc1NC(=S)NCCc1ccccc1,11.7% (inactive)
6,CCOc1cccc(/C=N/Nc2nc(N3CCCC3)nc(N3CCCC3)n2)c1O,33.4% (active)
7,O=[N+]([O-])c1cc(CN2CCN(c3ccccc3)CC2)c(O)c2ncccc12,31.8% (inactive)
8,CCCN(CC(=O)Nc1ccc(NC(C)=O)cc1)CC(=O)Nc1ccc(F)c(F)c1F,-20.3% (inactive)
9,C/C(=N\NC(=O)c1c(C)nc2ccccn12)c1cccc([N+](=O)[O-])c1,-11.1% (inactive)
10,COCCn1c(SCc2ccc(OC)c(F)c2)nnc1-c1ccncc1,-14.1% (inactive)
11,CC(C)(C)S(=O)(=O)/C(C#N)=C/c1sccc1C1OCCO1,-9.6% (inactive)
12,Cc1nn(C)c(Oc2ccccc2)c1CCNS(=O)(=O)c1ccccc1,14.8% (inactive)
13,Cc1nn(-c2ccccc2)c(C)c1C(=O)OCC(=O)N1CCN(S(=O)(=O)c2ccccc2)CC1,-0.7% (inactive)
14,N#Cc1c(Sc2ncc(C(F)(F)F)cc2Cl)nsc1C/C=N\OCc1c(F)cccc1Cl,23.5% (inactive)
15,Cc1cc2c(cc1S(=O)(=O)Nc1cccc(F)c1)n(C)c(=O)c(=O)n2C,13.5% (inactive)
16,Cc1ccc(S(=O)(=O)/N=C(\CCl)N2CCOCC2)cc1,72.3% (active)
17,O=C(Nc1cccnc1Cl)c1ccc2c(Cl)c3c(nc2c1)CCC3,-39.9% (inactive)
18,CCCCN(C)CCNC(=O)c1cc2c(=O)[nH]c3ccccc3c2n1C,-7.1% (inactive)
19,CC(C)Nc1ncnc2ccc(Br)cc12,87.6% (active)
20,CCOC(=O)Cn1nc(C)c(NC(=O)COc2ccc([N+](=O)[O-])cc2)c1C,-8.3% (inactive)
21,O=C(O)Cc1ccc(NC(=S)NCc2ccco2)cc1,-27.1% (inactive)
22,Cn1c(CNC(=O)c2ccc(F)cc2)cc2ccccc21,-17.9% (inactive)

# Source: PubChem BioAssay AID1578 (Sanford-Burnham Center for Chemical Genomics, 2009)
